Data taken from PubChem BioAssay.
Values joined by “and” are separate entries in the source; they are usually repeats but may differ in a detail not shown here. Identical values can stand only once. Active and inactive are the calls of the source.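 Rule for the calls, unless noted: active = at least 20% inhibition of 6-phosphogluconate dehydrogenase activity; inactive = the rest.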

How the values were obtained:
[1] = target: 6-phosphogluconate dehydrogenase, decarboxylating (Homo sapiens) (UniProt P52209); assay: inhibition of human phosphogluconate dehydrogenase – biochemical, recombinant enzyme, NADPH absorbance, primary screen (AID 1159550); settings: recombinant 6PGD, NADPH absorbance 341 nm; at 10 µM; stronger effect = higher value
6-phosphogluconate dehydrogenase, decarboxylating (Homo sapiens), sequence (P52209 whole entry, looked up): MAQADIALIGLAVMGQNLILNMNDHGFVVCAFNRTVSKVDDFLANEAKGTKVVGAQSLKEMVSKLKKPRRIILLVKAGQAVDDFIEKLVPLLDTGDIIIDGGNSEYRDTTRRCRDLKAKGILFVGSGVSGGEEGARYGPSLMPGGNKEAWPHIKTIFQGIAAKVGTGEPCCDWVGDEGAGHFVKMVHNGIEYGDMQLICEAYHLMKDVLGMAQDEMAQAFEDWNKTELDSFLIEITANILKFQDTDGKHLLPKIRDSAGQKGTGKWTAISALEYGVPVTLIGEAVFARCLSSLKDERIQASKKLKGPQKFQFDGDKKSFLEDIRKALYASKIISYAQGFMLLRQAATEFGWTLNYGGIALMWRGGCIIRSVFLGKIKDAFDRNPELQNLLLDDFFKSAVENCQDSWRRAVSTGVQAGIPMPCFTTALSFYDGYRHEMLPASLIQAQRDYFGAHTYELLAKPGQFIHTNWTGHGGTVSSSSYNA

[2] = EMT-state selective cytotoxicity in co-culture – imaging, PC-3E GFP, TEM4-18 mCherry, primary screen (AID 1345086;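 active = compounds killing one labelled cell type while sparing the other, by normalised counts and ratio limits, not self-fluorescent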;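 for all read-outs here: cells exposed to compound for 72 h before imaging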;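 for red/green cell ratio (normalised): normalised mesenchymal count divided by normalised epithelial count so high means epithelial killing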); settings: PC-3E GFP / TEM4-18 mCherry co-culture, imaging cell counts, at 1 µM; for red/green cell ratio (normalised): actives lie on both sides, counts scaled to control wells, 1 = unselective
[3] = target: Mitogen-activated protein kinase 7 (Homo sapiens) (UniProt Q13164); assay: Gal4-ERK5 driven luciferase induction – cell-based, HTS, primary screen (AID 1508626;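 active = luciferase signal above three times the same-plate solvent-only control wells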;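 note: luciferase driven by Gal4-ERK5 fusion binding five Gal4 sites before minimal TATA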); settings: HeLa Gal4-ERK5 transactivation, 18 h, at 5 µM, stronger effect = higher value
Mitogen-activated protein kinase 7 (Homo sapiens), sequence (Q13164 whole entry, looked up, the tested form may be a part): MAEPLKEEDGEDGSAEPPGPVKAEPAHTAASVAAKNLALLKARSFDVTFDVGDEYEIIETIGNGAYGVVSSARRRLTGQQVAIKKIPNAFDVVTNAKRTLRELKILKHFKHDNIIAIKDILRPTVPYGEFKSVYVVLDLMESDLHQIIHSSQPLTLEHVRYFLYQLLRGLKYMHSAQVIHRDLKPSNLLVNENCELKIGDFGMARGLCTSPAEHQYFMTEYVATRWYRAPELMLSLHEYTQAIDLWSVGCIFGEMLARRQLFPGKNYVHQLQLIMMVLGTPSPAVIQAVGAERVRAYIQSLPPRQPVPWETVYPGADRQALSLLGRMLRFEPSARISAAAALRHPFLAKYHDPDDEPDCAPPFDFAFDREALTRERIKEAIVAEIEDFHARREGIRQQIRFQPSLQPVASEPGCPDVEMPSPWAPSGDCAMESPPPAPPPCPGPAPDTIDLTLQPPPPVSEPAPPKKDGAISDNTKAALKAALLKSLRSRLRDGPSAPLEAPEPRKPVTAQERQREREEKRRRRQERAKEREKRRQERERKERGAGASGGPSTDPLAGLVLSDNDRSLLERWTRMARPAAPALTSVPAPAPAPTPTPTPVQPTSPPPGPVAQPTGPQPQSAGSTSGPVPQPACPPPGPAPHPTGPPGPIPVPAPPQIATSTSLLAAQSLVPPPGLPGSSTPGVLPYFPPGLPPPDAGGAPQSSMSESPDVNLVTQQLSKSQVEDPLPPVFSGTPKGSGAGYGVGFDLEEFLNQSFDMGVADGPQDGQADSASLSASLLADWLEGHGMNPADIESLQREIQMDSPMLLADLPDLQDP

[4] = measured here: epithelial PC-3E GFP cell survival
[5] = measured here: mesenchymal TEM4-18 mCherry cell survival

Row | Compound | inhibition [1] | red/green cell ratio (normalised) [2] | normalised cell number [2, 4] | normalised cell number [2, 5] | luciferase signal [3]
1 | COC(=O)c1c(C)cc(OC(=O)c2c(C)cc(O)c(C=O)c2O)c(C)c1O | 1.13% (inactive) | 0.78 (inactive) | 1.24 | 0.97 | 12 AU (inactive)
2 | CCNC(=O)CC[C@H](N)C(=O)O | 3.3% (inactive) | 0.97 (inactive) | 1.09 | 1.06 | 164 AU (inactive)
3 | CC(C)=CCC/C(C)=C/CC/C(C)=C/CO | 1.99% (inactive) | 0.89 (inactive) | 1.03 | 0.91 | 88 AU (inactive)
4 | COc1ccc2c(c1)OCc1c-2oc2cc(OC)ccc12 | 2.98% (inactive) | 0.82 (inactive) | 1.14 | 0.93 | 96 AU (inactive)
5 | CC1=C2C(O)C(=O)OC3CC4C(C)(C)C(=O)C=C[C@]4(C)C(CC1)[C@]23C (stereo not given in full) | -6.52% (inactive) | 1.05 (inactive) | 0.98 | 1.02 | 144 AU (active)
6 | COc1ccc2c(c1)OC[C@@H](Cc1ccc(OC)c(OC)c1)[C@@H]2O | 11.8% (inactive) | 0.93 (inactive) | 0.92 | 0.85 | 68 AU (inactive)
7 | O=c1c(-c2cc(O)c(O)c(O)c2)coc2cc(O)c(O)c(O)c12 | 29.2% (active) | 0.99 (inactive) | 1.01 | 1 | 220 AU (active)
8 | CCCCC[C@H](CC(=O)O)C(=O)O | 0.671% (inactive) | 0.96 (inactive) | 0.99 | 0.94 | 40 AU (inactive)
9 | C=C1C(=O)O[C@@H]2C[C@@]3(C)CCC[C@H](C)C3=C[C@H]12 | 8.8% (inactive) | 1.12 (inactive) | 0.81 | 0.9 | 84 AU (inactive)
10 | CC(CCC(=O)O)[C@H]1CCC2C3CC[C@@H]4CC(=O)CC[C@]4(C)C3C=C[C@@]21C (stereo not given in full) | 12.1% (inactive) | 0.9 (inactive) | 1 | 0.9 | 28 AU (inactive)
11 | COc1c(O)cc(O)cc1O | 8.04% (inactive) | 1.07 (inactive) | 0.92 | 0.98 | 40 AU (inactive)
12 | CC(C)=CCc1c2c(c3occ(-c4ccc(O)cc4)c(=O)c3c1O)C=CC(C)(C)O2 | 8.7% (inactive) | 1.02 (inactive) | 1.04 | 1.06 | 392 AU (active)
13 | C=CC(C)(O)CC/C=C(\C)CCC=C(C)C (stereo not given) | -3.52% (inactive) | 1.02 (inactive) | 0.95 | 0.98 | 68 AU (inactive)
14 | CC(=O)O[C@@H]1CC2C(C)(C)[C@H](O)CC[C@]2(C)C2CC[C@@]3(C)[C@H](c4ccoc4)OC(=O)C4OC43[C@@]21C (stereo not given in full) | -1.03% (inactive) and -1.39% (inactive) | 1.03 (inactive) | 1.03 | 1.06 | 36 AU (inactive)
15 | CCC(C(N)=O)c1ccccc1 (stereo not given) | -20.8% (inactive) | 0.96 (inactive) | 1.17 | 1.12 | 68 AU (inactive)
16 | COc1ccc(C(=O)O)c(O)c1OC | 17.2% (inactive) | 1.11 (inactive) | 1.01 | 1.12 | 56 AU (inactive)
17 | COc1c(O)cc2oc3cc(O)c(CC=C(C)C)c(O)c3c(=O)c2c1CC=C(C)C | 11.6% (inactive) | 0.81 (inactive) | 1.13 | 0.91 | 40 AU (inactive)
18 | COc1ccc([C@H]2Oc3cc(OC)cc(OC)c3C[C@H]2O)cc1 | -0.838% (inactive) | 0.79 (inactive) | 1.04 | 0.82 | 84 AU (inactive)

Row | Compound | inhibition [1] | red/green cell ratio (normalised) [2] | normalised cell number [2, 4] | normalised cell number [2, 5] | luciferase signal [3]
19 | COC(=O)c1c(OC)cc2c(c1C)Oc1c(Cl)c(O)c(Cl)c(C)c1C(=O)O2 | -6.18% (inactive) | 1.02 (inactive) | 1.07 | 1.1 | 56 AU (inactive)
20 | Cc1cc(O)cc(O)c1C(=O)O | -6.2% (inactive) | 0.81 (inactive) | 1.09 | 0.88 | 124 AU (inactive)
21 | COC1=CC(=O)C(C(=O)c2ccccc2)=CC1=O | -0.278% (inactive) | 1.01 (inactive) | 1.01 | 1.03 | 72 AU (inactive)
22 | CC(=O)Oc1cc(-c2coc3cc(OC(C)=O)c(OC(C)=O)c(OC(C)=O)c3c2=O)cc(OC(C)=O)c1OC(C)=O | -14.8% (inactive) | 0.88 (inactive) | 1.23 | 1.08 | 36 AU (inactive)
23 | O=C(O)c1cc2cc(Cl)ccc2[nH]1 | -0.282% (inactive) | 1 (inactive) | 1.21 | 1.21 | 52 AU (inactive)
24 | CC1=CC(=O)C(C(C)C)=CC1=O | -9.74% (inactive) | 0.97 (inactive) | 0.99 | 0.96 | 24 AU (inactive)
25 | COc1ccc2c(c1OC)OC[C@@H](c1ccc(OC)c(OC)c1OC)C2 | -2.69% (inactive) | 0.93 (inactive) | 0.93 | 0.86 | 96 AU (inactive)
26 | CCOc1ccc(C(=O)c2ccc(O)c(O)c2O)cc1 | -12.8% (inactive) | 0.88 (inactive) | 0.99 | 0.87 | 104 AU (inactive)
27 | O=C(Nc1ccccc1)Nc1ccccc1 | 0.726% (inactive) | 0.79 (inactive) | 1.16 | 0.91 | 108 AU (inactive)
28 | Cc1cc(=O)oc2cc(O)c(O)cc12 | 8.55% (inactive) | 0.79 (inactive) | 1.15 | 0.91 | 60 AU (inactive)
29 | C=C1CCC2C(CC2(C)C)C(=O)CCC1O (stereo not given) | 28.4% (active) | 1.02 (inactive) | 0.93 | 0.96 | 132 AU (inactive)
30 | CCOC(=O)c1c(C)cc(O)cc1O | 0.669% (inactive) | 0.99 (inactive) | 0.99 | 0.99 | 72 AU (inactive)
31 | C=C1C2CC[C@@]3(C)[C@H](c4ccoc4)OC(=O)C[C@]13O[C@H]1CC(=O)C(C)(C)[C@H](C(O)C(=O)OC)[C@@]21C (stereo not given in full) | -4.16% (inactive) | 0.98 (inactive) | 0.75 | 0.74 | 28 AU (inactive)
32 | Cc1cc(O)c(C=O)c2c1C(=O)Oc1c(C)c(O)c3c(c1O2)C(O)OC3=O (stereo not given) | 7.31% (inactive) | 0.95 (inactive) | 1.01 | 0.96 | 136 AU (inactive)
33 | CC1(C)CC2C1CCC1(C)OC2(C)CCC1O (stereo not given) | 12.8% (inactive) | 1.07 (inactive) | 0.96 | 1.03 | 100 AU (inactive)
34 | O=C(/C=C/c1ccccc1)c1ccc(O)cc1 | 1.18% (inactive) | 1.04 (inactive) | 0.75 | 0.79 | 28 AU (inactive)
35 | CC12CCC3C(CC3(C)C)C(C)(CCC1=O)O2 (stereo not given) | 11.8% (inactive) | 1.12 (inactive) | 0.97 | 1.09 | 60 AU (inactive)
36 | COc1ccc2c(C)cc(=O)oc2c1 | 13.6% (inactive) | 1.03 (inactive) | 1.13 | 1.16 | 60 AU (inactive)
